The values below come from the supplement of paper PMC7261846.

The structures appear in SMILES notation. ± gives the uncertainty stated by the source.

The assay deals with Candida albicans SNY425 biofilm. Briefly: biofilm OD600 with compound plus antifungal (OD600 (absorbance)); higher = more biofilm remaining.
Where [1] appears, read: assay detail: disruption of 24-h mature biofilm (compound + antifungal for a second 24 h).
The mark [2] stands for this setting: assay detail: sustained inhibition (compound + antifungal during 90-min adherence and 24-h growth).

For `CC(C)(C)NC(=O)[C@@H]1CN(Cc2cccnc2)CCN1C[C@@H](O)C[C@@H](Cc1ccccc1)C(=O)N[C@H]1c2ccccc2C[C@H]1O` [indinavir] + C[C@@H]1[C@H](O)[C@@H](C)/C=C/C=C/C=C/C=C/C=C/C=C/C=C/[C@H](O[C@@H]2O[C@H](C)[C@@H](O)[C@H](N)[C@@H]2O)C[C@@H]2O[C@](O)(C[C@@H](O)C[C@@H](O)[C@H](O)CC[C@@H](O)C[C@@H](O)CC(=O)O[C@H]1C)C[C@H](O)[C@H]2C(=O)O [amphotericin B] (first compound 12.5 µM), the “biofilm OD600” value under setting [1] came to 0.283 ± 0.0099 and the “biofilm OD600” value under setting [2] came out at 0.228 ± 0.0076.
The matching figures for `COC(=O)N[C@H](C(=O)N[C@@H](Cc1ccccc1)[C@@H](O)CN(Cc1ccc(-c2ccccn2)cc1)NC(=O)[C@@H](NC(=O)OC)C(C)(C)C)C(C)(C)C` [atazanavir] + C[C@@H]1[C@H](O)[C@@H](C)/C=C/C=C/C=C/C=C/C=C/C=C/C=C/[C@H](O[C@@H]2O[C@H](C)[C@@H](O)[C@H](N)[C@@H]2O)C[C@@H]2O[C@](O)(C[C@@H](O)C[C@@H](O)[C@H](O)CC[C@@H](O)C[C@@H](O)CC(=O)O[C@H]1C)C[C@H](O)[C@H]2C(=O)O [amphotericin B] (first compound 12.5 µM): 0.286 ± 0.013 and 0.213 ± 0.0068.
The corresponding values for `Cc1cccc(C)c1OCC(=O)N[C@@H](Cc1ccccc1)[C@@H](O)C[C@H](Cc1ccccc1)NC(=O)[C@H](C(C)C)N1CCCNC1=O` [lopinavir] + C[C@@H]1[C@H](O)[C@@H](C)/C=C/C=C/C=C/C=C/C=C/C=C/C=C/[C@H](O[C@@H]2O[C@H](C)[C@@H](O)[C@H](N)[C@@H]2O)C[C@@H]2O[C@](O)(C[C@@H](O)C[C@@H](O)[C@H](O)CC[C@@H](O)C[C@@H](O)CC(=O)O[C@H]1C)C[C@H](O)[C@H]2C(=O)O [amphotericin B] (first compound 12.5 µM) are 0.246 ± 0.0051 and 0.14 ± 0.015.
